Holding throughout (test): DAPPL (digital affinity profiling via proximity ligation, sequencing); 10 mM Tris-HCl pH 7.5, 50 mM NaCl, 1 mM DTT, 4% glycerol, room temperature, 30 min; GST-TFs on glutathione beads, 16-mer random dsDNA library, 0.1% formaldehyde crosslink after washing; high values mean tight binding
The target of one assay is T1, FEV (Homo sapiens, UniProt Q99581 1-238).
T1 sequence: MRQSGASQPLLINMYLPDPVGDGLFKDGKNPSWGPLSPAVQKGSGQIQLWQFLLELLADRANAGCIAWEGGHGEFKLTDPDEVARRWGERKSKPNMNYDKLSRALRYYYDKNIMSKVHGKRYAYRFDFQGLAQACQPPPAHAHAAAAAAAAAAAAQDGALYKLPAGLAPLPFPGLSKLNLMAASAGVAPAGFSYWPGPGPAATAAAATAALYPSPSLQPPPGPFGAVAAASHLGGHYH
To be noted: protein: recombinant; tags: N-terminal GST; dsDNA, one strand shown. The essentials:
(§1)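 Binding signal is each hexamer's read frequency for a factor divided by its frequency in the tag-only sample. The factors were GST-fused human transcription factors from yeast, captured on glutathione beads, DNA-barcoded and pooled with that sample. Pools were incubated with 200 nmole of a random double-stranded 16-mer DNA library in Tris/NaCl/DTT/glycerol buffer at room temperature for 30 min, then washed, crosslinked with 0.1% formaldehyde, proximity-ligated with BsaI/T4 ligase (1 h, 37 °C), PCR-amplified and sequenced on an Illumina NextSeq500.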

The target in the next assay is ETV5 (Homo sapiens, UniProt P41161 1-510). Particulars: protein: recombinant; tags: N-terminal GST; dsDNA, one strand shown. The essentials:
as §1

The target of a further assay is HSF1 (Homo sapiens, UniProt Q00613 1-529). To be noted: protein: recombinant; tags: N-terminal GST; chain copies: 3; dsDNA, one strand shown. Summed up: as §1
For another assay, the target named is T2, SPIC (Homo sapiens, UniProt Q8N5J4 1-248).
T2 sequence: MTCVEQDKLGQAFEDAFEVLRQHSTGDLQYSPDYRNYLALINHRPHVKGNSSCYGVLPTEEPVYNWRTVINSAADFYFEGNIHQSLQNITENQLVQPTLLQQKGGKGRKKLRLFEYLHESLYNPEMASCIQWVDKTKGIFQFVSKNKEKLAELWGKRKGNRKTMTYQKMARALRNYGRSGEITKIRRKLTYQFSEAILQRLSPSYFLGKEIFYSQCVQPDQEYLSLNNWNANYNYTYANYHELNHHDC
Particulars: protein: recombinant; tags: N-terminal GST; dsDNA, one strand shown. The essentials:
as §1

For a further assay, the target named is ELF4 (Homo sapiens, UniProt Q99607 1-663). Particulars: protein: recombinant; tags: N-terminal GST; dsDNA, one strand shown. Summed up: as §1
The next assay concerns the target T3, ELK4 (Homo sapiens, UniProt P28324-2 1-405).
T3 sequence: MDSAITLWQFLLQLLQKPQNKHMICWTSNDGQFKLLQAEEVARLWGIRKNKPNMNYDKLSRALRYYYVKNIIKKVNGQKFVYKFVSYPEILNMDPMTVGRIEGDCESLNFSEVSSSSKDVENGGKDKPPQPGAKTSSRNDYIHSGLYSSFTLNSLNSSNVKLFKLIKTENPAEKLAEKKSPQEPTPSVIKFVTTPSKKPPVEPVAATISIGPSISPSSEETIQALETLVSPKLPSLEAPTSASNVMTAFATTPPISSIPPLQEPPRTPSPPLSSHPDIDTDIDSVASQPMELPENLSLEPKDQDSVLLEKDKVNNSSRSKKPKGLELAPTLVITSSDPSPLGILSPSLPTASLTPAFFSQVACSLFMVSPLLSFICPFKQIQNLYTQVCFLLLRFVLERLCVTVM
To be noted: protein: recombinant; tags: N-terminal GST; dsDNA, one strand shown. Summed up: as §1

The target of another assay is T4, ETV2 (Homo sapiens, UniProt O00321 1-342).
T4 sequence: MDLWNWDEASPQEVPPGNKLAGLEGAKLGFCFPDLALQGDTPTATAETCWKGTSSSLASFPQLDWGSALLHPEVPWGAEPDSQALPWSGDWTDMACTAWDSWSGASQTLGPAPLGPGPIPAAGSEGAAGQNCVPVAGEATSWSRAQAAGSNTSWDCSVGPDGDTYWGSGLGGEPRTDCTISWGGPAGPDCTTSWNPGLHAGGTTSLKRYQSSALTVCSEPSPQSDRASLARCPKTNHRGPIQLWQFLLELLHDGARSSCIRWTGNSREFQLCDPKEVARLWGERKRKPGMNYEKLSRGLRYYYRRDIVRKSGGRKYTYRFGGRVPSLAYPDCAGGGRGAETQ
To be noted: protein: recombinant; tags: N-terminal GST; dsDNA, one strand shown. Summed up: as §1

A further assay has as its target T5, ELF3 (Homo sapiens, UniProt P78545 1-371).
T5 sequence: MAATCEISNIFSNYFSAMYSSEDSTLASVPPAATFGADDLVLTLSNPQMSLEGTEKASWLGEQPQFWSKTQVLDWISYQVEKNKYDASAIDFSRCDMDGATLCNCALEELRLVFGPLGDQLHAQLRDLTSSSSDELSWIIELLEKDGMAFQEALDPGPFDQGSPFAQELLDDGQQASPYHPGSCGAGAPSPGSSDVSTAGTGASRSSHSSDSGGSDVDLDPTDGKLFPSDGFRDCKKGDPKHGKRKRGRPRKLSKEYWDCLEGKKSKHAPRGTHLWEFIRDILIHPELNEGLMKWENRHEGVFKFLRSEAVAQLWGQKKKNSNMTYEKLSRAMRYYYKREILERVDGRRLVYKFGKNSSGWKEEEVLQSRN
Particulars: protein: recombinant; tags: N-terminal GST; dsDNA, one strand shown. Summed up:
as §1

The next assay deals with CRX (Homo sapiens, UniProt O43186 1-299). Particulars: protein: recombinant; tags: N-terminal GST; dsDNA, one strand shown. Summed up:
as §1

The target of a further assay is ETV1 (Homo sapiens, UniProt P50549 1-477). Particulars: protein: recombinant; tags: N-terminal GST; dsDNA, one strand shown. Summed up:
as §1

Another assay deals with T6, ERF (Homo sapiens, UniProt P50548 1-548).
T6 sequence: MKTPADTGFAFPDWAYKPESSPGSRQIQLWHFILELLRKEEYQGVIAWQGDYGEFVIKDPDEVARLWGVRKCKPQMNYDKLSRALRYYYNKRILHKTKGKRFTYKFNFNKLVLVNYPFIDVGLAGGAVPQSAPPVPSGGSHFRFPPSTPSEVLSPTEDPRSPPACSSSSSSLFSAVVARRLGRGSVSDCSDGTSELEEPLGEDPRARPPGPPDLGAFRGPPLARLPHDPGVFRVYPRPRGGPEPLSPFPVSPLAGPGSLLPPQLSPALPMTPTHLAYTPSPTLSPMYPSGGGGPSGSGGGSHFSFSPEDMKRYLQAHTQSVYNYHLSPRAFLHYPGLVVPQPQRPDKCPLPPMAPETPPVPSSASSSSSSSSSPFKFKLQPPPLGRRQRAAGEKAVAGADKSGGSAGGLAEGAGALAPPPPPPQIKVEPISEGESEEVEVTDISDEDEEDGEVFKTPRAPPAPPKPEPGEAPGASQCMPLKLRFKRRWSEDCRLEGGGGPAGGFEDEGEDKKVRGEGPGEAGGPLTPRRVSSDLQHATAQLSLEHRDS
Particulars: protein: recombinant; tags: N-terminal GST; dsDNA, one strand shown. Summed up: as §1

For the next assay, the target named is T7, ETV3L (Homo sapiens, UniProt Q6ZN32 1-361).
T7 sequence: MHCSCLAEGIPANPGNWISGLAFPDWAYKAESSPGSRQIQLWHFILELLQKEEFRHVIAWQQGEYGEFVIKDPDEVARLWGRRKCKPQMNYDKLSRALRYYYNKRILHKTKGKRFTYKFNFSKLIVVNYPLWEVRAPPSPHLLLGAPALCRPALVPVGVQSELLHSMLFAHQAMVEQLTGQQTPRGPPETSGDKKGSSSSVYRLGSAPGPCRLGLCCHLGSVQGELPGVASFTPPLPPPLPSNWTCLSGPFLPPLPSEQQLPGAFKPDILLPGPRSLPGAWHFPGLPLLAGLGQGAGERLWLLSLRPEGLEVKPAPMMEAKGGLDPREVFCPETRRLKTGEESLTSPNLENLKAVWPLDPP
To be noted: protein: recombinant; tags: N-terminal GST; dsDNA, one strand shown. The essentials: as §1

The next assay deals with T8, ETS2 (Homo sapiens, UniProt P15036 1-469).
T8 sequence: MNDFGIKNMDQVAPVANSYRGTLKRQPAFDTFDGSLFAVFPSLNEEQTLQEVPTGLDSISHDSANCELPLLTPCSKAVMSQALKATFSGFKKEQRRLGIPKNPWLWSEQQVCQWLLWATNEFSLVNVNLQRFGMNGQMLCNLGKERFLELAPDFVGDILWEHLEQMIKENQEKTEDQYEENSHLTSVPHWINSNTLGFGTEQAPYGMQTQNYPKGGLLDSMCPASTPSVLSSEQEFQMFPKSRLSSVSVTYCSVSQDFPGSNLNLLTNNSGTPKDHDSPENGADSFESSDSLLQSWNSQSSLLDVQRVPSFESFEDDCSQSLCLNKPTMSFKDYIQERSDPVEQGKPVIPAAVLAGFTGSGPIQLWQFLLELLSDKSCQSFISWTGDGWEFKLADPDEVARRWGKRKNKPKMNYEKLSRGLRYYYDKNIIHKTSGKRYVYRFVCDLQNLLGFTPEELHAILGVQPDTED
Particulars: protein: recombinant; tags: N-terminal GST; dsDNA, one strand shown. The essentials: as §1

The next assay deals with T9, SPDEF (Homo sapiens, UniProt O95238 1-335).
T9 sequence: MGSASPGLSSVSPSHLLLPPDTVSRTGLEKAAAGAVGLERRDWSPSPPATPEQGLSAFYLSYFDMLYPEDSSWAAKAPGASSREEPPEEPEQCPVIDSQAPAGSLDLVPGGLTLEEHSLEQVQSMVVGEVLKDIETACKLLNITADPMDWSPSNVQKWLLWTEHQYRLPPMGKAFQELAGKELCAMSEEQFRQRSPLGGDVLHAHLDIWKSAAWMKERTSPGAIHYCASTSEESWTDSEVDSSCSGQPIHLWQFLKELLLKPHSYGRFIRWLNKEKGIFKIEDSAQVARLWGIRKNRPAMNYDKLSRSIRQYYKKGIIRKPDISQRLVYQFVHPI
To be noted: protein: recombinant; tags: N-terminal GST; dsDNA, one strand shown. The essentials: as §1

The target in another assay is T10, ETV7 (Homo sapiens, UniProt Q9Y603 1-341).
T10 sequence: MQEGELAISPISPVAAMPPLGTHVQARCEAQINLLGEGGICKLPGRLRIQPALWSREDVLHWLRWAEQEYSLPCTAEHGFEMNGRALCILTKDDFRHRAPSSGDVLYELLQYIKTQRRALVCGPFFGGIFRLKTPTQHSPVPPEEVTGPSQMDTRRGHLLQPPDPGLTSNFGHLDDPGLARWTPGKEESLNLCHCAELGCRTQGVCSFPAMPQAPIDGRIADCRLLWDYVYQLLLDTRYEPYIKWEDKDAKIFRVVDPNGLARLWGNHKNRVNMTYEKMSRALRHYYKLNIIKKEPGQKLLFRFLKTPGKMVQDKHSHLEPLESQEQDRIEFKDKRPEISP
Particulars: protein: recombinant; tags: N-terminal GST; dsDNA, one strand shown. Summed up:
as §1

The next assay concerns the target T11, ELF5 (Homo sapiens, UniProt Q9UKW6-2 1-255).
T11 sequence: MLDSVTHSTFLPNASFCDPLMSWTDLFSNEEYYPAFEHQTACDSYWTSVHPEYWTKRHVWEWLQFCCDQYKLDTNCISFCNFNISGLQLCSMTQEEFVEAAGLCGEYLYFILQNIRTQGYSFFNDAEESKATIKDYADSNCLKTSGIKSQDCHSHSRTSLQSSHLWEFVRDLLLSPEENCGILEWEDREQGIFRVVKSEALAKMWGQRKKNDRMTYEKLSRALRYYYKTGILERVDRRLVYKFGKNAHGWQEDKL
To be noted: protein: recombinant; tags: N-terminal GST; dsDNA, one strand shown. The essentials: as §1

A further assay concerns the target T12, ETV3 (Homo sapiens, UniProt P41162-2 1-143).
T12 sequence: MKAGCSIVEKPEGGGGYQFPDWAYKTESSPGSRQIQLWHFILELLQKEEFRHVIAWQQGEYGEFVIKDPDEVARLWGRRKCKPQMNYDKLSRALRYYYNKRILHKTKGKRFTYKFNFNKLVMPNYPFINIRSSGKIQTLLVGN
Particulars: protein: recombinant; tags: N-terminal GST; dsDNA, one strand shown. The essentials: as §1

A further assay addresses ETV6 (Homo sapiens, UniProt P41212 1-452). Particulars: protein: recombinant; tags: N-terminal GST; dsDNA, one strand shown. Summed up:
as §1

ETV1, sequence (P50549 whole entry): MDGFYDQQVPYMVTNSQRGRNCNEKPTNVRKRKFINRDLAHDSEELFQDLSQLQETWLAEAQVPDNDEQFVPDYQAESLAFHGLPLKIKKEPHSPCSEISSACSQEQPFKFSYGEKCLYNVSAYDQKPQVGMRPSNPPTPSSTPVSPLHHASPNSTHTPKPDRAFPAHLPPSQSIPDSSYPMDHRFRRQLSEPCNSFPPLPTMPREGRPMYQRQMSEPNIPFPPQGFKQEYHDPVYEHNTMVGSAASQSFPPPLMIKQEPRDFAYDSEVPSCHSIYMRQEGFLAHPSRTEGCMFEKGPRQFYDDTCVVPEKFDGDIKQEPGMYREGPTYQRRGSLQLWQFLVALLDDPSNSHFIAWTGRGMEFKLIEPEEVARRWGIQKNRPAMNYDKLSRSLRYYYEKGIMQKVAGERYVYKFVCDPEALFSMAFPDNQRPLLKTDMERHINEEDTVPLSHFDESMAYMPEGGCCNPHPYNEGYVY
ETV5, sequence (P41161 whole entry): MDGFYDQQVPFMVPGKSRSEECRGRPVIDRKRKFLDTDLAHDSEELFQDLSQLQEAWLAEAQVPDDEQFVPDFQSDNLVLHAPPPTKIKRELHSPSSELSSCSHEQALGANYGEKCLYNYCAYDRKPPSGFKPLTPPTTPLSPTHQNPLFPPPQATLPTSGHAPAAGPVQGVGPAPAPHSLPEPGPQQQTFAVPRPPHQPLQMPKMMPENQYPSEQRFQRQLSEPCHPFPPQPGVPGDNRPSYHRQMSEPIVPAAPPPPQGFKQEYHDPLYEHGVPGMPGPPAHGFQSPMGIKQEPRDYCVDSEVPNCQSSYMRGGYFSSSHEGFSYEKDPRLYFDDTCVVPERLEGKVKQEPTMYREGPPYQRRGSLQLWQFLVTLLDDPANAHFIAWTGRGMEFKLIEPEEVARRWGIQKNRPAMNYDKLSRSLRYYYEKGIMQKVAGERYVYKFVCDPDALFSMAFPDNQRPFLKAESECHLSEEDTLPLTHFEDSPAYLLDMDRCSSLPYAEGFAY
ELF4, sequence (Q99607 whole entry): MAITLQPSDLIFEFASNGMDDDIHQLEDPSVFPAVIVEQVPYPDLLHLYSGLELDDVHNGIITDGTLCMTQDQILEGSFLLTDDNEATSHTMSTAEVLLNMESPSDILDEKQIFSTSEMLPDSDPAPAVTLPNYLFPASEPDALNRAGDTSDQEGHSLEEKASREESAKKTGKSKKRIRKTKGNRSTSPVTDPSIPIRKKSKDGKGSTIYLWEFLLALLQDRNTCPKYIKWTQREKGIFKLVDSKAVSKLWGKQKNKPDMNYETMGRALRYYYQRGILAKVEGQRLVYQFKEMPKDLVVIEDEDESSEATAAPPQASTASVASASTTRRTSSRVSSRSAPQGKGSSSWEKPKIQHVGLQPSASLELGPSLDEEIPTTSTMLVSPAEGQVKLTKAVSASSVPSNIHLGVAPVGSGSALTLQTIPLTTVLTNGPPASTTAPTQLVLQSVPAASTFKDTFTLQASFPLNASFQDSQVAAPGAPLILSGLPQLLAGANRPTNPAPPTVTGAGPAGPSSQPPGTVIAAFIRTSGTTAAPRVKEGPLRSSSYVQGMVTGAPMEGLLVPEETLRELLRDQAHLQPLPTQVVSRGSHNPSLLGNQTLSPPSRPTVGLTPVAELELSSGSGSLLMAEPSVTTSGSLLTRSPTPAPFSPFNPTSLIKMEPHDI
HSF1, sequence (Q00613 whole entry): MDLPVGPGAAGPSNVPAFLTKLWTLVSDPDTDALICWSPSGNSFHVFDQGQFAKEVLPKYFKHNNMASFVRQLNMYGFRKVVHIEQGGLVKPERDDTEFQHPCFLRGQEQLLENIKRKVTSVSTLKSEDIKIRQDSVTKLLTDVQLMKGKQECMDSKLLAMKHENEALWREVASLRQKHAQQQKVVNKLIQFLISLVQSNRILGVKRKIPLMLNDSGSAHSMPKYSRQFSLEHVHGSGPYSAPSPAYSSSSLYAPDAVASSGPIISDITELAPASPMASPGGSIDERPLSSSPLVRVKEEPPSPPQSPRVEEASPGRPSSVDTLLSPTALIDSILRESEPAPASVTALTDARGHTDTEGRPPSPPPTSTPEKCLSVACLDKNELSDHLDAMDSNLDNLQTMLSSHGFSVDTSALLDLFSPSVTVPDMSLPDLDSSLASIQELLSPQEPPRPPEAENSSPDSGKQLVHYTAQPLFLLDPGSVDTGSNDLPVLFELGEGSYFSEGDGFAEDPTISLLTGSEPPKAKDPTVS
CRX, sequence (O43186 whole entry): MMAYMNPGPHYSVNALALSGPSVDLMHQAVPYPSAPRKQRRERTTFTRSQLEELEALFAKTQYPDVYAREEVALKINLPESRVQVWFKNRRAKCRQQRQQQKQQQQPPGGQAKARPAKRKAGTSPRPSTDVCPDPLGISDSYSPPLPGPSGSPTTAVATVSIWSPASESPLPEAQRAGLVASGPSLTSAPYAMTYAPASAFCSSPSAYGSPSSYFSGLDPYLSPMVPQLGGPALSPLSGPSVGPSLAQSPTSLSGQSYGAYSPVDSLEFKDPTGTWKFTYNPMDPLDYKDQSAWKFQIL
ETV6, sequence (P41212 whole entry): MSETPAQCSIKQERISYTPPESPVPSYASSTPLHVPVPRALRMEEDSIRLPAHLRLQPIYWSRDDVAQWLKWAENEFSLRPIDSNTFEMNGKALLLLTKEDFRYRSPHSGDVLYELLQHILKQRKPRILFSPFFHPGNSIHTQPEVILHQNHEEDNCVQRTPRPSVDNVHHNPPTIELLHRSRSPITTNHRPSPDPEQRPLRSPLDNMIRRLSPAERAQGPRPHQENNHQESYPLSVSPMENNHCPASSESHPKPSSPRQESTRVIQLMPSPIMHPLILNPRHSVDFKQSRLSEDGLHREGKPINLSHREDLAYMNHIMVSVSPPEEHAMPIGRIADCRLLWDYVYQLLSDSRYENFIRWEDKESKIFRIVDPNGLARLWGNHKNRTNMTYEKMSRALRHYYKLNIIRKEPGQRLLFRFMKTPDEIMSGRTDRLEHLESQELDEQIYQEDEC

With TCTTAT, the binding signal is 1.27 fold enrichment (6-mer frequency, TF over GST control) with FEV; 1.26 fold enrichment (6-mer frequency, TF over GST control) in the assay with ETV5; 1.57 fold enrichment (6-mer frequency, TF over GST control) with HSF1; 1.3 fold enrichment (6-mer frequency, TF over GST control) with SPIC; 1.21 fold enrichment (6-mer frequency, TF over GST control) with ELF4; 1.3 fold enrichment (6-mer frequency, TF over GST control) with ELK4. In addition, the binding signal is 1.22 fold enrichment (6-mer frequency, TF over GST control) with ETV2; 1.36 fold enrichment (6-mer frequency, TF over GST control) in the assay with ELF3; 2.21 fold enrichment (6-mer frequency, TF over GST control) with CRX; 1.32 fold enrichment (6-mer frequency, TF over GST control) with ETV1; 1.24 fold enrichment (6-mer frequency, TF over GST control) with ERF; 1.29 fold enrichment (6-mer frequency, TF over GST control) with ETV3L. The binding signal with ETS2 was 1.31 fold enrichment (6-mer frequency, TF over GST control); with SPDEF, 1.24 fold enrichment (6-mer frequency, TF over GST control); with ETV7 it was 1.25 fold enrichment (6-mer frequency, TF over GST control); with ELF5 it was 1.29 fold enrichment (6-mer frequency, TF over GST control); with ETV3, 1.23 fold enrichment (6-mer frequency, TF over GST control); with ETV6, 1.3 fold enrichment (6-mer frequency, TF over GST control).

For the origin of these results see PMC7862700, “An all-to-all approach to the identification of sequence-specific readers for epigenetic DNA modifications on cytosine”.
